# PostGolgi yeast: growth inhibition of a yeast mutant, post-Golgi transport screen; AID 739; 98,000 tested, 0.9% active; inhibition, % at 10 µM; post-Golgi transport phenotypic cell assay;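 also: yeast cells grown in 1536-well plates; yeast grown about 18 h at 30C before absorbance read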
# PLAP activator: activators of human placental alkaline phosphatase | P05187 | purified PLAP enzyme, luminescent substrate read-out; active compounds read high | activation fold at 20 µM | 96,000 tested, 1.2% active | AID 696; in the data active = activation fold above about 2
# Cav32 inh: blocks human Cav3.2 T-type calcium channel | Cav3.2-expressing cells, Fluo-4 calcium fluorescence FDSS; active compounds read low | B-score at 10 µM | 100,000 tested, 4% active | AID 449739;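 active = single-dose well whose peak fluorescence ratio is a statistical outlier from its plate by either plate-standardised score or position-corrected B-score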
# DAT uptake mod: modulates human dopamine transporter uptake under cocaine; Q01959; LLC-PK1 hDAT cells, [14C]-dopamine uptake with cocaine IC80; actives deviate in either direction; B-score at 10 µM; 110,000 tested, 1.3% active; AID 449768;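 active = Z score or B-score, a plate-position-corrected score, falls beyond the plate's 99.7% confidence bounds, in either direction; inactive = both scores lie inside the 99.7% bounds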
# Target sequence (Q01959 whole entry, looked up): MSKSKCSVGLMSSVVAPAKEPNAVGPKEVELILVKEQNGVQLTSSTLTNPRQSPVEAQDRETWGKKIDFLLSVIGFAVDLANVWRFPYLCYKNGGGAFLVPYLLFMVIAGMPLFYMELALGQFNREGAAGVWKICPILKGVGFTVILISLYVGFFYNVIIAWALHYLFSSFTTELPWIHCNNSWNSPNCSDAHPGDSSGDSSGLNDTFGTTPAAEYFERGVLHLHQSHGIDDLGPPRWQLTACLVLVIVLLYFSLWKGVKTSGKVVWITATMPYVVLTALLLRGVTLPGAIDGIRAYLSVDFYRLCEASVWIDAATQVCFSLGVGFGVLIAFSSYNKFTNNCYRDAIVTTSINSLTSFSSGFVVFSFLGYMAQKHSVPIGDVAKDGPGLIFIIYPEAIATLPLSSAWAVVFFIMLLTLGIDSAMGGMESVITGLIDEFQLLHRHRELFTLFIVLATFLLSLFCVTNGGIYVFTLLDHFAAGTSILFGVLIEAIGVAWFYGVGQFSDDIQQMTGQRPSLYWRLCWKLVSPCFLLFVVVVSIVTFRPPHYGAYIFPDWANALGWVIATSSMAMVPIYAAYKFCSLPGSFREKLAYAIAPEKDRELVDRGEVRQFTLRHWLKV
# PostGolgi ctrl: inhibits growth of the yeast control strain; efflux-deficient yeast background strain, growth absorbance A615, 16 h; inhibition, % at 10 µM; 98,000 tested, 5% active
# Numbers stand for hits; - = inactive; . = not tested or not shown. The list is not random: actives were taken first. Their share in the collection is about 9.6%. Rule as the data show it, unless noted: active = inhibition above about 30%; inactive = the rest.
SMILES,PostGolgi yeast,PLAP activator,Cav32 inh,DAT uptake mod,PostGolgi ctrl
CCOc1ccc(Cl)cc1S(=O)(=O)N1CCN(c2ccc(F)cc2)CC1,-,-,-3.7,-,33
O=C(Nc1cccc(C(F)(F)F)c1)c1ccc(Cn2cc(Br)cn2)o1,-,-,-7.18,-,38.5
Cc1nn(Cc2ccccc2Cl)c(C)c1NC(=O)CCCn1nc(C)c([N+](=O)[O-])c1C,-,-,-,-,-
Oc1ccc(C[C@@H]2CNC(=S)N2CCCCC2CCCCC2)cc1,.,.,-,-,.
CCOc1ccccc1C1CC(=O)NC(SCC(=O)Nc2nccs2)=C1C#N (stereo not given),-,-,-,-,-
O=C1CN(C(=O)c2ccc(Br)o2)C(c2ccccc2)c2cc(Br)ccc2N1 (stereo not given),-,-,.,.,-
CCOc1ccc(S(=O)(=O)N2CCN(c3ccc(C)cc3C)CC2)cc1,-,-,-,-,-
CC(C)c1onc(C(=O)N2CCN(Cc3ccccc3)CC2)c1[N+](=O)[O-],.,.,-,-,.
O=C1C2ON(c3ccccc3)C(c3cccnc3)C2C(=O)N1c1ccccc1 (stereo not given),-,-,.,-,-
CC1=Nc2ccccc2/C1=C/c1sc(=O)n(CC(=O)N2CCCC2)c1O,-,-,-,-,-
Cc1ccc(-n2c(SCC(=O)NCc3ccco3)nc3sc(C)c(C)c3c2=O)cc1,-,.,-,-,-
Cc1ccc(-c2noc(CCC(=O)Nc3cccc(C#N)c3)n2)cc1,-,-,-4.2,-,-
O=C(CSc1nc2ccccc2c(=O)n1C1CC1)NCc1ccccc1,-,-,-,-,36
CN(C)c1ncnc2c1NC1=C(S2)C(=NCCCC(=O)O)CC(C)(C)C1,-,2,-,-,-
NC(=O)c1cc2ccc(O)cc2oc1=NCc1ccccc1,-,.,-7.6,-,-
CCn1c(Cc2cccc3ccccc23)nnc1SCC(=O)Nc1nccs1,.,.,-5.85,-,.
C=CCN1C(=O)C(Cc2ccc(OC)cc2)S/C1=N\N=C\c1cccs1 (stereo not given),-,-,-,3,-
Cc1ccc(-n2c(Cc3cccn3C)nnc2SCC(=O)Nc2ccc3c(c2)OCO3)cc1,-,-,-3.9,-,-
CCC1=Nc2cc(C(=O)NCCCOC(C)C)ccc2Sc2ccccc21,-,-,-,-7.2,-
O=C(Nc1ccccc1)c1ccc(NCc2ccco2)c(S(=O)(=O)N2CCOCC2)c1,-,-,-,-,-
Cn1c(=O)c2c(nc(N3CCCCCC3)n2Cc2cccc3ccccc23)n(C)c1=O,-,-,.,.,62
Cc1ccccc1NC(=O)CSc1nnc(Cc2cccn2C)n1-c1ccc(F)cc1,-,-,-,-,-
O=C(c1ccc(Cl)c(Cl)c1)N(Cc1ccco1)c1ccc(O)cc1,-,-,-7.4,-,-
CCOC(=O)N1CCN(CC(=O)N2c3ccccc3CC2C)CC1 (stereo not given),-,-,.,-,-
CC(=NC1CC1)c1c(-c2ccccc2)[nH]n(-c2nc3ccccc3s2)c1=O,-,-,-,-,36
SMILES,PostGolgi yeast,PLAP activator,Cav32 inh,DAT uptake mod,PostGolgi ctrl
CCCCC(=O)Nc1cccc(NC(=O)c2ccccc2Br)c1,-,-,-,-,-
CCn1c(N2CCN(C(=S)NCCc3ccccc3)CC2)nc2ccccc21,-,-,-,-,31
O=S(=O)(c1ccccc1)c1nc(Nc2ccccc2N2CCOCC2)sc1Cl,-,-,-5.3,-,-
COc1ccc(C)cc1NC(=O)CN(Cc1nnc(-c2ccc(Cl)cc2)o1)C1CCCC1,-,-,-4.2,-,-
COc1cc(/C=N/Nc2nc3ccccc3o2)cc(OC)c1O,-,2.3,-,-,-
O=C(c1ccco1)N1CCN(C(c2cccs2)c2nnnn2C2CCCCC2)CC1 (stereo not given),-,-,-,-,-
O=C(NCCCc1ccccc1)c1ccccc1O,-,-,-,-,-
Cc1ccccc1C(=O)NNC(=O)c1ccc(F)cc1,-,-,-,.,-
O=C(CCc1ccc(S(=O)(=O)N2CCOCC2)cc1)Nc1cc(Cl)ccc1N1CCOCC1,-,-,-,-,34
Cc1ccc(C(=O)CSC2=C(C#N)C(c3ccco3)C3=C(CCCC3=O)N2)cc1 (stereo not given),-,-,-,-,-
CC(C)Sc1nc(N2CCOCC2)c2c(c1C#N)CC(C)(C)N(C)C2,-,2,-,-,-
COCCNC(=O)C(c1ccc(C)o1)N(C(=O)c1snc(C(N)=O)c1N)c1cc(C)cc(C)c1 (stereo not given),-,-,-,-,-
Cn1c(CN2CCOCC2)nnc1SCC(=O)NCCc1ccccc1,-,-,-,-,-
CC1CCCN(S(=O)(=O)c2ccc(NC(=O)CCN3C(=O)c4ccccc4C3=O)cc2)C1 (stereo not given),42,-,.,-,-
O=C(Cn1c(C(=O)NCC2CCCO2)cc2sccc21)c1ccccc1 (stereo not given),-,-,-,-,-
CSc1ccc(S(=O)(=O)N2CCN(Cc3ccc4c(c3)OCO4)CC2)cc1,55,-,-,-,53
O=C(c1nnc(Cc2ccc(Cl)cc2)o1)N1CCc2ccccc2C1,.,.,-5.7,-,.
CC(C)(C)c1ccc(C(=O)CCCSC2=C(C#N)C(c3ccco3)C3=C(CCCC3=O)N2)cc1 (stereo not given),-,-,-4.3,-,-
CCOC(=O)c1c(NC(=O)Cn2nc([N+](=O)[O-])c(Br)c2C)sc2c1CCC(C)C2 (stereo not given),-,-,-,-,-
CCCN1Cc2cccc(C(=O)Nc3ccc(C)cc3)c2C1=O,-,-,-,-8,-
CCN(CC)C(=O)CC(c1ccc(N(C)C)cc1)c1c(OC)cc(OC)c2ccc(=O)oc12 (stereo not given),.,.,-,-,.
CC(C)(C)NC(=O)CC(c1ccccc1)c1ccccc1O (stereo not given),-,-,-,-,-
O=C(CN(c1ccc(F)cc1)S(=O)(=O)c1ccc2c(c1)OCCO2)NCC1CCCO1 (stereo not given),-,-,-,-,33
COCCNC(=O)C(c1ccco1)N(C(=O)Cn1nnc2ccccc21)c1ccccc1C (stereo not given),-,-,-,-,-
CCn1c(=NC(=O)CSC(C)=O)sc2ccccc21,-,-,-7.3,-,-
SMILES,PostGolgi yeast,PLAP activator,Cav32 inh,DAT uptake mod,PostGolgi ctrl
COC(=O)c1[nH]c2ccc(F)cc2c1NC(=O)CCN1CCN(Cc2ccc3c(c2)OCO3)CC1,-,-,-,-,-
CCc1ccc(NC(=O)c2ccccc2NC(=O)C2CCCO2)cc1 (stereo not given),-,-,-,-,-
CCN(CC)CCOC(=O)C1(c2ccccc2)CCCC1,-,-,-,-,-
CCOC(=O)c1sc(NC(=O)CSc2nc(C)cc(-c3ccccc3)n2)c(C#N)c1C,-,-,-,-,-
CCCCC(=O)OCCNC(=O)c1cc2ccccc2oc1=O,-,-,-,-,-
Cc1ccc(C)c(Cn2c(CO)nc3ccccc32)c1,-,-,-6.4,-,-
Cc1c(Cl)cccc1NC(=O)CCCN1C(=O)CCC1=O,-,-,.,.,-
CCn1c(=NC(=O)CSC(C)=O)sc2cc(OC)ccc21,-,.,-6.7,-,-
CNC(=S)NNC(=O)Cc1ccc(OC)c(OC)c1,-,2.1,-,-,-
S=c1nc(-c2cccc(Br)c2)[nH][nH]1,-,-,-,-,-
O=C(CSCc1nc2ccccc2[nH]1)N1CCN(c2ccc(F)cc2)CC1,-,-,-,-,-

# Assay outcomes (PubChem)
